TDP1 cell CPT: qHTS for Inhibitors of human tyrosyl-DNA phosphodiesterase 1 (TDP1): qHTS in cells in presence of CPT | chicken DT40 Tdp1-/-;hTDP1 cells + 20 nM CPT, ATP luminescence, 48 h | Potency, µM (highest dose often 46.2 µM), actives largely listed as inhibitors | actives 12% (n = 420,000) | AID 686979, 2013; also: nearly all actives have a fitted effect of over 55% in size
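Chicken DT40 Tdp1-/- cells stably complemented with human TDP1 were seeded at 400 cells/well in medium containing 20 nM camptothecin, exposed to pin-transferred compounds, and grown at 37 °C for at least 48 hr. Viability was read as ATP luminescence.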
HT1080 IDH1KD tx: qHTS for induction of synthetic lethality in tumor cells producing 2HG: qHTS for the HT-1080-IDH1KD cell line | Potency, µM (doses to about 46.1 µM), hits mostly cytotoxic | actives 2% (n = 360,000) | HT-1080 IDH1 knockdown viability, ATP luminescence, 48 h
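Using the IDH1-knockdown HT-1080 line run in the same batch and compound series as the NT line, viability after 48 h at 37 °C was determined by CellTiter-Glo luminescence and expressed as % activity.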
IL1B secr inh: qHTS for Inhibitors of Inflammasome Signaling: IL-1-beta AlphaLISA Primary Screen | THP-1 LPS/ATP IL-1B secretion, AlphaLISA, 16 h; stronger effect = lower value | activity change, % at 57.5 µM | actives 4.7% (n = 360,000); in the data active = activity change below about -50%; inconclusive = mostly about -30% to -49%
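Secreted IL-1B measured by AlphaLISA bead assay after 16 h compound exposure of THP-1 cells; compounds (final up to 57.5 uM) added 1 h before LPS (250 ng/mL) and ATP (1.25 mM) stimulation; lower signal means less secretion.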
TDP1 cell noCPT: qHTS for Inhibitors of human tyrosyl-DNA phosphodiesterase 1 (TDP1): qHTS in cells in absence of CPT; DT40 Tdp1-/- hTDP1 cells, no CPT, ATP luminescence, 48 h; Potency, µM (series often up to 46.2 µM), usual class: inhibitors; actives 15% (n = 420,000); also: nearly all actives have a fitted effect of over 55% in size
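Seeded 400 DT40-hTDP1 cells/well (vehicle DMSO, no 20 nM CPT); pinned compounds; ≥48 hr at 37 °C; CellTiter-Glo luminescence as viability measure.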
HT1080NT lethal: qHTS for induction of synthetic lethality in tumor cells producing 2HG: qHTS for the HT-1080-NT fibrosarcoma cell line; HT-1080-NT fibrosarcoma viability, CellTiter-Glo ATP luminescence, 48 h; actives 1.6% (n = 360,000); AID 686970, 2013; Potency, µM (titrated, usually from 46.1 µM), hits mostly cytotoxic;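 also: NT is the 2HG producing partner of a matched IDH1 knockdown line; nearly all actives have a fitted effect of over 55% in size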
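Viability by CellTiter-Glo luminescence after 48 h compound exposure at 37C of HT-1080-NT cells (750/well, RPMI, 5% FBS). % activity scaled between DMSO wells and medium-only wells, then curve-fitted and categorized by curve class.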
Hits are given with their value; 0 = inactive; ? = inconclusive; - = no result given. Only some compounds are listed: those with a hit (about 19% of all), similar ones and a draw of the others. Unless noted, calls follow the shape of the dose curve; as a rule, active = well fitted curve in the direction sought with a large enough effect; inconclusive = small, poorly fitted or top-dose-only effect, or another doubt; inactive = no such curve, though single readings can be large; an effect the other way counts as inactive or inconclusive.

SMILES	TDP1 cell CPT	HT1080 IDH1KD tx	IL1B secr inh	TDP1 cell noCPT	HT1080NT lethal
Cc1c(NC(=O)CSc2nc(-c3ccco3)cc(C(F)(F)F)n2)c(=O)n(-c2ccccc2)n1C	?	0	0	0	0
CNNC(=S)NCCC1=CCCCC1	0	0	0	0	0
CCOC(=O)C(CC)Sc1nc2c(c(=O)[nH]c(=O)n2C)n1C/C=C(/C)Cl (centres undefined)	7.3µM	0	0	13µM	0
COc1ccc(NC(=O)CN(c2ccccc2)S(=O)(=O)c2ccccc2)c(OC)c1	?	0	0	?	0
N#C/C(=C\c1ccc(O)cc1)C(=O)NCc1ccccc1	?	0	-63	0	0
CCCCOc1cccc(NC(=O)CSc2nnc(C)s2)c1	0	-	-	0	-
Cc1ccc(-n2c(SCC(=O)N/N=C/c3ccc(C)s3)nnc2-c2ccccc2)cc1	?	0	-57	?	0
CC1CCCCN1C(=O)CSc1nc2c(c(=O)n(C)c(=O)n2C)n1C (centres undefined)	0	0	0	0	0
COc1ccc(NC(=O)Cc2nnc(SCC(=O)NC3CCCCC3)n2C)cc1	0	0	0	0	0
CC(C)NC(=O)c1cn([C@H]2CC[C@@H](NC(=O)/C=C/c3cccs3)CC2)nn1	?	-	-	0	-
Cc1ccc(N(C(=O)CNC(=O)c2ccco2)C(C(=O)NC2CCCC2)c2ccncc2)c(C)c1 (centres undefined)	0	0	0	0	0
COc1ccc(NS(=O)(=O)c2cccc(C(=O)NC3CCN(Cc4ccccc4)CC3)c2)cc1	14.6µM	?	-69.8	?	?
COc1ccc(-c2c(-c3cc(OC)cc(OC)c3)n(C)c3ccc(-c4ccc(SC)cc4)cc23)cc1	0	0	0	0	0
O=C(Nc1ccc2nn(-c3ccccc3)nc2c1)c1ccc2c(c1)OCO2	16µM	?	0	21µM	0
CCc1ccc(NC(=O)Cn2c(=O)n(CCC(=O)NC3CCN(Cc4ccccc4)CC3)c(=O)c3ccccc32)cc1	?	0	0	0	?
CCCC(=O)Nc1sc(Cc2ccccc2)c(C)c1C(N)=O	?	0	?	23µM	0
Cc1ccc(NC(=O)C2C3CCCCC32)cc1[N+](=O)[O-] (centres undefined)	0	0	0	0	0
Cc1ccc(NS(=O)(=O)c2ccc3c(c2)n(C)c(=O)n3C)c(C)c1	?	0	-54.4	?	0
COc1ccc(NC(=O)CSc2ncccc2C(=O)OC(C)C)cc1OC	12µM	0	0	12µM	?
COc1ccccc1/C=C/c1nc(C#N)c(N(C)C)o1	?	0	0	16µM	0
CC(C)Oc1ccc(C(=O)Nc2nnc(C3=COCCO3)o2)cc1	18µM	0	0	?	0
O=C(c1ccccc1)C(Nc1ccccn1)c1ccccc1 (centres undefined)	0	0	0	0	0
C/C(=N\NC(=O)c1cccs1)c1c(O)cc(C)oc1=O	0	0	0	0	0
NS(=O)(=O)c1cccc(NC(=O)CC(NC(=O)c2ccccc2Cl)c2ccccc2)c1 (centres undefined)	0	0	0	0	0
O=C(N[C@@H](Cc1ccccc1)C(=O)CCl)OCc1ccccc1	2.3µM	21µM	-111	2.3µM	6.5µM
SMILES	TDP1 cell CPT	HT1080 IDH1KD tx	IL1B secr inh	TDP1 cell noCPT	HT1080NT lethal
CC(=O)Nc1cc(-c2ccc(C(=O)N3CCOCC3)cc2)cn2c(-c3ccc(F)cc3)cnc12	?	0	0	8.2µM	0
Cc1cnc(CNc2nc3cc(-c4ccccc4C)sc3c(=O)n2C)cn1	?	0	0	?	0
O=C(C[n+]1csc2ccccc21)c1ccc(I)cc1	?	-	-	11µM	-
CN(C)c1oc(/C=C/c2ccc(F)cc2)nc1C#N	0	-	-	0	-
Nc1c(N(CCCO)C(=O)CCCN2C(=O)c3cccc4cccc(c34)C2=O)c(=O)[nH]c(=O)n1Cc1ccccc1	10µM	0	0	?	0
O=[N+]([O-])c1cc2c(cc1/C=N\NS(=O)(=O)c1ccccc1)OCO2	9.2µM	0	0	?	0
CCCN(CCC)CCNC(=O)CCC(=O)Nc1ccc2nc(N3CCN(C)CC3)cc(C)c2c1	0	0	0	0	0
Cc1nn2c(N)c(-c3ccccc3)cnc2c1-c1ccc(Cl)cc1	16.4µM	?	-68.8	?	?
CCCN(CC(=O)Nc1ccccc1OC)C(=O)Cn1c(=O)oc2ccccc21	0	0	0	0	0
CN1CCN(NC(=O)c2cc(-c3ccc(Br)s3)nc3ccccc23)CC1	?	23µM	?	7.3µM	21µM
COc1cccc(NC(=O)c2oc3ccccc3c2NC(=O)Cc2cccc(C)c2)c1	23µM	-	-	18µM	-

Bioassay records deposited in PubChem by National Center for Advancing Translational Sciences (NCATS).
